Potency data for three compounds are collected here from PubChem BioAssay AID504806 (National Center for Advancing Translational Sciences (NCATS), 2011).

A short description of this assay: Followup screen of LOPAC molecules that induce DNA re-replication in SW480 adenocarcinoma cells. The following applies: Hoechst nuclear DNA content imaging, 48 h; series mostly up to 46.1 µM. The source says: NIH Molecular Libraries Probe Production Network [MLPCN] NIH Chemical Genomics Center [NCGC] MLPCN Grant: Fast Track K99 CA136555 Assay Provider: Melvin DePamphilis, NICHD, NIH Assay Overview Eukaryotic cells normally restrict genome duplication to once per cell division. When this process is aberrant, DNA re-replication occurs when cells reinitiate DNA replication before the first round of replication is complete. DNA re-replication induces the DNA damage response, arrests cell proliferation, and triggers apoptosis. The cell cycle components cyclin A, Cdt-1, Cdc6 and geminin are critical regulators of this process and their misregulation results in DNA re-replication in normal and cancer cells. To identify compounds that induce re-replication in normal cells, an image-based assay was used to measure DNA content of nuclei, as detected by the fluorescent DNA binding dye, Hoechst. Cell nuclei were imaged by a fluorescence scanning plate imager and compounds that induce DNA re-replication were identified by the increase of nuclei with elevated fluorescence intensity.
Assay Protocol Summary For screening, 250 cells in 5 uL/well were dispensed into black clear 1536-well plates (Aurora) using a solenoid-based dispenser. Following transfer of 23 nL compound or DMSO vehicle by a pin tool, the plates were incubated 48 hr at 37 C and 5% CO2. After addition of 1 uL/well Hoescht stain, the plates were incubated 40 min at 37 C, 5% CO2 and total intensity of fluorescent objects (nuclei) were enumerated by an Acumen Explorer Ex3 (TTP LabTech) fluorescence scanning plate imager (405 nm excitation, 500-530 nm emission). Keywords: NIH Roadmap, MLPCN, MLI, MLSMR, qHTS, NCGC, DNA replication, cancer

SMILES strings stand for the structures. Calls of active or inactive are those of the source. The call rests on the fitted dose curve; in most records, active means well fitted activation curve with a large enough effect; inactive means flat fitted curve, though single readings scatter.

On to `CC(C)NP(=O)(NC(C)C)OP(=O)(NC(C)C)NC(C)C`, for which the Potency result is “inactive”.
To `NCC#Cc1ccccc1` belongs 7.55 µM (active).
In the case of `COc1cc([C@@H]2c3cc4c(cc3[C@H](O)[C@@H]3COC(=O)[C@H]23)OCO4)cc(OC)c1OC`, the Potency is 0.0239 µM (active).
